# From PubChem BioAssay
# Unmarked numbers belong to inactive results. No rule for the calls is given here.
# Molecular target: Pantothenate synthetase (Mycobacterium tuberculosis (strain ATCC 25618 / H37Rv)) (UniProt P9WIL5)
# Experiment: Recombinant Mtb pantothenate synthetase (PanC) inhibitors, coupled enzyme, confirmatory (AID 375);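 also: 0% = full reaction with vehicle and 100% = no enzyme background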
# Conditions: coupled enzyme assay; at 10 µM, hits give high values
# Pantothenate synthetase (Mycobacterium tuberculosis (strain ATCC 25618 / H37Rv)), sequence (P9WIL5 whole entry, looked up): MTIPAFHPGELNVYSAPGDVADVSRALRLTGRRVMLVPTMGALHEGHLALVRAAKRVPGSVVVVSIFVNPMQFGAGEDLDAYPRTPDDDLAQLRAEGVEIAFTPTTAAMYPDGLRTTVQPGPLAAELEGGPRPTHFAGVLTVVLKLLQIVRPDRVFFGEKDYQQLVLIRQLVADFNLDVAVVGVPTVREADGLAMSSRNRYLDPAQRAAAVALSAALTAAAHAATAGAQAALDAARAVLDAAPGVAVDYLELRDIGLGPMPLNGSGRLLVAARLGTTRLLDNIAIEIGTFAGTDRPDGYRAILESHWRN
row,SMILES,inhibition [%]
1,Cc1cc(C)nc(SCCS(=O)Cc2ccc(Cl)cc2)n1 (stereo not given),0
2,c1ccc(-c2csc(N3CCCCCC3)n2)cc1,4
3,Cc1cccc(NC(=O)CC2NC3CCCCC3NC2=O)c1 (stereo not given),0
4,O=C(CSc1nc(O)c(Cc2ccccc2)c(=O)[nH]1)Nc1ccccc1,0
5,CN(C)C(CNc1nnnn1-c1ccccc1)c1ccco1 (stereo not given),2
6,S=c1[nH]ncn1-c1ccccn1,5
7,O=C(c1ccccc1)c1ccc(N2CCOCC2)c(NC(=O)c2ccco2)c1,11
8,CCOc1ccccc1C(=O)NCCC(=O)O,2
9,Cc1onc(-c2c(F)cccc2Cl)c1C(=O)Nc1nc2c(s1)CCCC2,0
10,CCOC(=O)C(NC(=O)CC)(Nc1ccc(S(=O)(=O)Nc2onc(C)c2C)cc1)C(F)(F)F (stereo not given),0
11,COc1ccc(CNc2oc(-c3cccc4ccccc34)nc2C#N)cc1,0
12,CN(C)C(=O)c1ccc(COc2ccccc2Br)o1,0
13,COc1ccc(CCN2C(=O)CC(N3CCOCC3)C2=O)cc1 (stereo not given),0
14,COC(=O)c1ccc(C2CC(=O)Nc3cc(OC)c(OC)c(OC)c32)cc1 (stereo not given),0
15,Cc1cccc(NC(=O)c2ccc3ccccc3n2)n1,0
16,O=C1CCCC2=C1C1(CCCC1)N=C(Nc1nc3ccccc3s1)N2,10
17,CCCSc1nc2c(cnn2-c2ccc(C)cc2)c(=O)[nH]1,0
18,Cc1cc(OCC(=O)Nc2ccc3oc(-c4ccncc4)nc3c2)ccc1Cl,0
19,C/C(Cl)=C\Cn1c(NCCc2ccccc2)nc2c1c(=O)n(C)c(=O)n2C,1
20,O=C(Nc1nc(-c2ccc(S(=O)(=O)N3CCCCCC3)cc2)cs1)c1cccs1,0

row,SMILES,inhibition [%]
1,Cc1ccc(SCc2[nH]nc3c2C(c2ccc(C)o2)C(C#N)=C(N)O3)cc1 (stereo not given),3
2,COc1cc(NC(=O)C2CCCN2S(=O)(=O)c2cccc3cccnc23)cc(OC)c1OC (stereo not given),0
3,CN(C(=O)CSc1nc2c(c(=O)[nH]1)CCCC2)C1CCCCC1,0
4,CC1CCCN(S(=O)(=O)c2coc(C(N)=O)c2)C1 (stereo not given),0
5,Cn1c(SCC(=O)Nc2cccc3ccccc23)nc(O)cc1=O,0
6,O=C(Cc1cccs1)Nc1nnc(CCc2ccccc2)s1,0
7,CCOC(=O)Cc1nnc(NC(=O)c2ncn[nH]2)s1,0
8,Cc1ccc(-n2ncc3c(=O)[nH]c(SCC(=O)N4CCN(c5ccccc5)CC4)nc32)cc1,0
9,O=C(CCN1C(=O)C2C3C=CC(C3)C2C1=O)N1CCN(c2ccccc2Cl)CC1 (stereo not given),3
10,CCOC(=O)CSc1nnc(-c2ccccc2OC)o1,0
11,N#CCSCC(=O)Nc1ccc(F)cc1,0
12,CC1Cc2ccccc2N1C(=O)c1cnsn1 (stereo not given),0
13,O=C(Nc1ccc(F)cc1)c1cccc2c1C(=O)N(Cc1ccccn1)C2,0
14,CCOC(=O)N1CCN(S(=O)(=O)c2cc(Cl)ccc2Cl)CC1,3
15,COCCNC(=O)C(c1ccc(C)o1)N(Cc1cccs1)C(=O)c1snc(C(N)=O)c1N (stereo not given),4
16,CN(C(=O)COc1cc(=O)n(C)c2ccccc12)c1ccc(Br)cc1,0
17,CCN(C(C)=O)c1nnc(CSc2nc3ccccc3s2)s1,5
18,Cc1ccccc1-n1c(Cn2c(=O)sc3ccccc32)nnc1SCC(N)=O,3
19,c1ccc2c(c1)nc(NCCN1CCOCC1)c1nncn12,2
20,CCc1ccc2[nH]c(=O)c(C(c3nnnn3CC3CCCO3)N3CCCc4ccccc43)cc2c1 (stereo not given),0
